Assay results from PubChem BioAssay (EPA / NIEHS).
Active and inactive are the calls of the source. How the source made its calls: active means hit-call score of the fitted dose curve at least 0.9, where 1 is the maximum; inactive means score below 0.9.

Experiments:
Details in all cases: mRNA level, 48 h; actives raise or lower the signal
[1] = read-out: Cytochrome P450 4A22 (Homo sapiens) (UniProt Q5TCH4); test: LTEA_HepaRG_CYP4A22: Life Technologies and Expression Analysis (LTEA) Assay for Cytochrome P450 4A22 (CYP4A22) using HepaRG (AID 2283495)
Summary of the method: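 qRT-PCR of CYP4A22 mRNA (Fluidigm TaqMan, normalized to three housekeeping genes) after 48 h chemical exposure of HepaRG cells; 8-point half-log series, top 100 uM, 0.5% DMSO vehicle. Bidirectional curve fitting vs DMSO baseline.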

[2] = read-out: Cytochrome P450 7A1 (Homo sapiens) (UniProt P22680); test: LTEA_HepaRG_CYP7A1: Life Technologies and Expression Analysis (LTEA) Assay for Cytochrome P450 7A1 (CYP7A1) using HepaRG (AID 2283496)
Summary of the method: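 Using 0.5% DMSO as vehicle and baseline, chemicals were tested in duplicate over an 8-point range from 100 uM on HepaRG cells for 48 h; qRT-PCR signals were normalised to ACTB, GAPDH and POLR2A.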

[3] = read-out: Glutathione S-Transferase (GSTA2), GSTA2 (gene 2939); test: LTEA_HepaRG_GSTA2: Life Technologies and Expression Analysis (LTEA) Assay for Glutathione S-Transferase (GSTA2) using HepaRG (AID 2283497)
Summary of the method: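 qRT-PCR readout of GSTA2 transcript, normalized to three housekeeping genes, fitted bidirectionally against 0.5% DMSO baseline. Differentiated HepaRG cells received compound for 48 h at 8 concentrations (top 100 uM, half-log steps).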

[4] = read-out: Glutamate-cysteine ligase catalytic (GCLC), GCLC (gene 2729); test: LTEA_HepaRG_GCLC: Life Technologies and Expression Analysis (LTEA) Assay for Glutamate-cysteine ligase catalytic (GCLC) using HepaRG (AID 2283498)
Summary of the method: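 HepaRG, 48 h exposure, 8-pt half-log series from 100 uM, 0.5% DMSO vehicle; TaqMan qRT-PCR for GCLC mRNA, housekeeping-normalized; bidirectional curve fit vs DMSO baseline.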

[5] = read-out: growth arrest and DNA damage 45 (GADD45G), GADD45G (gene 10912); test: LTEA_HepaRG_GADD45G: Life Technologies and Expression Analysis (LTEA) Assay for growth arrest and DNA damage 45 (GADD45G) using HepaRG (AID 2283499)
Summary of the method: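 Differentiated human HepaRG cells in serum-free induction medium were exposed for 48 h to 8 half-log concentrations up to 100 uM in 0.5% DMSO, in duplicate. GADD45G mRNA was measured by TaqMan qRT-PCR, normalised to ACTB, GAPDH and POLR2A, and fitted bidirectionally against DMSO.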

[6] = read-out: Glutamate-cysteine ligase regulatory (GCLM), GCLM (gene 2730); test: LTEA_HepaRG_GCLM: Life Technologies and Expression Analysis (LTEA) Assay for Glutamate-cysteine ligase regulatory (GCLM) using HepaRG (AID 2283500)
Summary of the method: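 HepaRG, 48 h dosing, 100 uM top, half-log x8, 0.5% DMSO vehicle. Readout: GCLM mRNA by TaqMan qRT-PCR, housekeeping-normalized (ACTB/GAPDH/POLR2A). Curves fit bidirectionally vs DMSO baseline.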

[7] = read-out: Glutathione S-transferase M3 (GSTM3), GSTM3 (gene 2947); test: LTEA_HepaRG_GSTM3: Life Technologies and Expression Analysis (LTEA) Assay for Glutathione S-transferase M3 (GSTM3) using HepaRG (AID 2283501)
Summary of the method: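 Differentiated HepaRG cells in serum-free induction medium were exposed in duplicate for 48 h to 8 half-log concentrations up to 100 uM in 0.5% DMSO. GSTM3 mRNA was measured by TaqMan qRT-PCR, normalized to ACTB/GAPDH/POLR2A, and fitted bidirectionally versus DMSO.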

[8] = read-out: Heat shock 70 kDa protein 1 (HSPA1A), gene 3303; test: LTEA_HepaRG_HSPA1A: Life Technologies and Expression Analysis (LTEA) Assay for Heat shock 70 kDa protein 1 (HSPA1A) using HepaRG (AID 2283502)
Summary of the method: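 HepaRG, 48 h exposure, 8-pt half-log CRC from 100 uM in 0.5% DMSO, duplicates. Readout: TaqMan qRT-PCR of HSPA1A mRNA, housekeeping-normalized (ACTB/GAPDH/POLR2A). Bidirectional fit vs 0.5% DMSO baseline.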

[9] = read-out: 3-Hydroxy-3-Methylglutaryl-CoA Synthase 2 (HMGCS2), HMGCS2 (gene 3158); test: LTEA_HepaRG_HMGCS2: Life Technologies and Expression Analysis (LTEA) Assay for 3-Hydroxy-3-Methylglutaryl-CoA Synthase 2 (HMGCS2) using HepaRG (AID 2283504)
Summary of the method: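 Differentiated human HepaRG cells were exposed in duplicate for 48 h in serum-free induction medium to eight concentrations (top 100 uM, half-log steps, 0.5% DMSO). HMGCS2 mRNA was quantified by TaqMan qRT-PCR, normalised to ACTB, GAPDH and POLR2A, then fitted bidirectionally against DMSO.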

HGF (gene 3082) = test: LTEA_HepaRG_HGF: Life Technologies and Expression Analysis (LTEA) Assay for Hepatocyte Growth Facto (HGF) using HepaRG (AID 2283505)
Summary of the method: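 Differentiated human HepaRG cells in serum-free induction medium were exposed in duplicate for 48 h to eight concentrations (top 100 uM, half-log steps, 0.5% DMSO). HGF mRNA was quantified by qRT-PCR, normalized to ACTB, GAPDH and POLR2A.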

[10] = read-out: Insulin Like Growth Factor 1 (IGF1), IGF1 (gene 3479); test: LTEA_HepaRG_IGF1: Life Technologies and Expression Analysis (LTEA) Assay for Insulin Like Growth Factor 1 (IGF1) using HepaRG (AID 2283506)
Summary of the method: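 qRT-PCR readout of IGF1 mRNA, normalized to three housekeeping genes, after 48 h chemical exposure of HepaRG cells. Concentrations: 8-point half-log series, top 100 uM, 0.5% DMSO vehicle. Gain or loss fitted against DMSO baseline.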

[11] = read-out: Interleukin 6 (IL6), IL6 (gene 3569); test: LTEA_HepaRG_IL6: Life Technologies and Expression Analysis (LTEA) Assay for Interleukin 6 (IL6) using HepaRG (AID 2283509)
Summary of the method: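 qRT-PCR read-out of IL6 transcript, normalized to three housekeeping genes, after 48 h chemical exposure of HepaRG cells; 8-point half-log series, top 100 uM, 0.5% DMSO vehicle. Bidirectional curve fitting against DMSO baseline.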

[12] = read-out: Interleukin 6 Receptor (IL6R), IL6R (gene 3570); test: LTEA_HepaRG_IL6R: Life Technologies and Expression Analysis (LTEA) Assay for Interleukin 6 Receptor (IL6R) using HepaRG (AID 2283510)
Summary of the method: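 HepaRG, 48 h exposure, 8-pt half-log series, top 100 uM, 0.5% DMSO vehicle, duplicates. Read-out: TaqMan qRT-PCR of IL6R transcript, housekeeping-gene normalized. Gain or loss fitted relative to DMSO baseline.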

[13] = read-out: Potassium channel subfamily K member 1 (KCNK1), KCNK1 (gene 3775); test: LTEA_HepaRG_KCNK1: Life Technologies and Expression Analysis (LTEA) Assay for Potassium channel subfamily K member 1 (KCNK1) using HepaRG (AID 2283511)
Summary of the method: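 HepaRG, 48 h exposure, 8-pt half-log series top 100 uM, 0.5% DMSO vehicle, duplicates. Readout: KCNK1 transcript by qRT-PCR (Fluidigm array), housekeeping-normalized; bidirectional curve fit relative to DMSO baseline.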

[14] = read-out: Keratin 19 (KRT19), KRT19 (gene 3880); test: LTEA_HepaRG_KRT19: Life Technologies and Expression Analysis (LTEA) Assay for Keratin 19 (KRT19) using HepaRG (AID 2283512)
Summary of the method: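 Differentiated human HepaRG cells, plated 48 h, were exposed in duplicate for 48 h in serum-free induction medium to eight half-log concentrations up to 100 uM in 0.5% DMSO. KRT19 mRNA was quantified by qRT-PCR, normalized to ACTB, GAPDH and POLR2A, and fitted bidirectionally versus DMSO.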

[15] = read-out: JUN Transcription Factor, JUN (gene 3725); test: LTEA_HepaRG_JUN: Life Technologies and Expression Analysis (LTEA) Assay for JUN Transcription Factor using HepaRG (AID 2283513)
Summary of the method: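 HepaRG, 48 h exposure, 8-pt half-log series top 100 uM, 0.5% DMSO, duplicate. JUN mRNA by qRT-PCR (Fluidigm), housekeeping-normalized (ACTB/GAPDH/POLR2A); bidirectional curve fit vs DMSO baseline.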

[16] = read-out: Fatty Acid-Binding Protein 1 (FABP1), FABP1 (gene 2168); test: LTEA_HepaRG_FABP1: Life Technologies and Expression Analysis (LTEA) Assay for Fatty Acid-Binding Protein 1 (FABP1) using HepaRG (AID 2283494)
Summary of the method: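 qRT-PCR readout of FABP1 transcript (normalized to three housekeeping genes) after 48 h chemical exposure of HepaRG cells; eight concentrations, half-log steps, max 100 uM, 0.5% DMSO vehicle; gain or loss fitted relative to DMSO baseline.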

[17] = read-out: Hypoxia-inducible factor 1-alpha (Homo sapiens) (UniProt Q16665); test: LTEA_HepaRG_HIF1A: Life Technologies and Expression Analysis (LTEA) Assay for Hypoxia-inducible factor 1 (HIF1A) Trancription factor using HepaRG (AID 2283503)
Summary of the method: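 Gain- or loss-of-signal HIF1A mRNA changes are fitted against a DMSO baseline. HepaRG cultures receive eight concentrations, highest 100 uM, for 48 h in serum-free induction medium with 0.5% DMSO.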

[18] = read-out: Intercellular Adhesion Molecule 1 (ICAM1), ICAM1 (gene 3383); test: LTEA_HepaRG_ICAM1: Life Technologies and Expression Analysis (LTEA) Assay for Intercellular Adhesion Molecule 1 (ICAM1) using HepaRG (AID 2283507)
Summary of the method: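 Differentiated HepaRG cells in serum-free induction medium were exposed in duplicate for 48 h to eight half-log concentrations up to 100 uM in 0.5% DMSO. Transcript levels were measured by qRT-PCR normalized to ACTB, GAPDH and POLR2A; bidirectional fits relative to DMSO.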

[19] = read-out: Insulin-like growth factor-binding protein 1 (IGFBP1), IGFBP1 (gene 3484); test: LTEA_HepaRG_IGFBP1: Life Technologies and Expression Analysis (LTEA) Assay for Insulin-like growth factor-binding protein 1 (IGFBP1) using HepaRG (AID 2283508)
Summary of the method: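 Differentiated human HepaRG cells in serum-free induction medium were exposed in duplicate for 48 h to eight concentrations, top 100 uM with half-log dilutions, in 0.5% DMSO. Transcript levels came from qRT-PCR normalised to ACTB, GAPDH and POLR2A, fitted bidirectionally against DMSO.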

Measured: outcome

Chain of Hypoxia-inducible factor 1-alpha (Homo sapiens) (Q16665 whole entry, looked up): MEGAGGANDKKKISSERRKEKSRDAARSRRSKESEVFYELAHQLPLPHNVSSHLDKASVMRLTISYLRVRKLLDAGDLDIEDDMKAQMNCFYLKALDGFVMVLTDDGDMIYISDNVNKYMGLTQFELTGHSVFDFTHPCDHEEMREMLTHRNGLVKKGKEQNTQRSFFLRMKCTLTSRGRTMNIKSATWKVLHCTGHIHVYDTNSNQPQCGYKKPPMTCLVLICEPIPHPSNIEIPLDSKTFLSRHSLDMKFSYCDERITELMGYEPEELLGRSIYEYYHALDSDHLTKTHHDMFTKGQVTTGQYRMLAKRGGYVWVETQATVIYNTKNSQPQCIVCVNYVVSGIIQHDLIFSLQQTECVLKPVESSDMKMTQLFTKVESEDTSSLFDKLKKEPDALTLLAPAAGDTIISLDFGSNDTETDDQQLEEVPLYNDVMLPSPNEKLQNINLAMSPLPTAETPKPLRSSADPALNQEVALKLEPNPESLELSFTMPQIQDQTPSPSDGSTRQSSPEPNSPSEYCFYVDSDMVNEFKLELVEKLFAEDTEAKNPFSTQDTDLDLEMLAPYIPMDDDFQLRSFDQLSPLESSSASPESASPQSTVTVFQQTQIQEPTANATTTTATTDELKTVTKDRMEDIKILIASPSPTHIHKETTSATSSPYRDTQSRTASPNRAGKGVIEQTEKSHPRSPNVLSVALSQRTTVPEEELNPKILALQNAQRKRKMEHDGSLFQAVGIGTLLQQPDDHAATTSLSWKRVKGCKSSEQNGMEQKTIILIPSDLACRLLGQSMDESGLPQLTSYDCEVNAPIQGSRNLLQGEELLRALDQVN

Cn1c(=O)c2[nH]cnc2n(C)c1=O
not listed: [16] | [17] | [18] | [19]
inactive: all other assays above

NC(=O)N1c2ccccc2C=Cc2ccccc21
not listed: [2]
inactive: all other assays above

CCc1ccc(O)c(C(C)(C)C)c1
not listed: [2] | [12]
inactive: all other assays above

CCCCCCCC1CCC(=O)O1 (configuration not stated)
not listed: [1] | [2] | HGF (gene 3082) | [12]
inactive: all other assays above

NNC(=O)c1ccncc1
not listed: [2] | [12] | [17]
inactive: all other assays above

CCCC(CCC)C(=O)O
not listed: [2] | HGF (gene 3082)
inactive: all other assays above

CCCCCOC(C)=O
not listed: [2] | [12]
inactive: all other assays above
